Hit rate of the full screen: of about 1,400 compounds, about 210 (15%) were called active. Rule as the data show it: active = inhibition mostly above about 39% (no sharp cut-off); inactive = mostly below about 34%. Not all results are given here.
molecular target: Sentrin-specific protease 8 (Homo sapiens) (UniProt Q96LD8); test: human SENP8 protease inhibitors, confirmation, biochemical, Nedd8 protein substrate, single concentration (AID 624319); details: purified SENP8, Nedd8-AMC/pro-Nedd8 cleavage fluorescence, 30 min; at 25 µM; stronger effect = higher value
Sequence (Q96LD8 whole entry, looked up): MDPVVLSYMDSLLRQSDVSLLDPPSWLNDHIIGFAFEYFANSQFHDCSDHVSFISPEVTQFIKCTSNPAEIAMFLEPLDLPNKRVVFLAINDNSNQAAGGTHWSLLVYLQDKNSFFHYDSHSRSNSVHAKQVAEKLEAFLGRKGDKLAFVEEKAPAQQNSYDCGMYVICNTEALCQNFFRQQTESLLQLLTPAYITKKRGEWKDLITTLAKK

SMILES	inhibition
CC(C)CC(=O)N=C1SC2CS(=O)(=O)CC2N1CCc1ccccc1 (stereo not drawn)	-0.28% (inactive)
Cc1sc2ccccc2c1CNC[C@H]1O[C@@H](n2ccc(=O)[nH]c2=O)[C@H](O)[C@@H]1O	8.62% (inactive)
CC(C)Cc1nnc(NC(=O)CCC(=O)Nc2ccc3cn[nH]c3c2)s1	2.31% (inactive)
CC(=O)N1CCN(S(=O)(=O)c2cccc(C(=O)NC3CCC(C)CC3)c2)CC1 (stereo not drawn)	3.29% (inactive)
CC1CCN(c2ccc([N+](=O)[O-])c(SCCO)c2)CC1	19.1% (inactive)
CCN(CC)C(=O)CCC(=O)Nc1ccc(C(=O)OC)cc1	8% (inactive)
CC1(C)Cc2cccc(OCC(=O)Nc3nccs3)c2O1	2.41% (inactive)
CCOc1ccc(NCCC(=O)c2ccc3c(c2)OCO3)cc1	23.6% (inactive)
Cc1[nH][nH]c(=O)c1C(c1ccc(-c2ccc(Cl)cc2)o1)c1c(C)[nH][nH]c1=O	49.8% (active)
O=c1[nH]n2c(=O)c3c([nH]c2c1N=Nc1ccccc1)CCC3	25.4% (inactive)
O=[N+]([O-])c1ccc(N2CCSCC2)cc1O	22.9% (inactive)
CCc1ccccc1NC(=O)[C@@H]1CCC(=O)N1C1OC(=O)c2c1ccc(OC)c2OC (stereo partly drawn)	13.7% (inactive)
O=C1CC(c2ccccc2)=NN1c1ccc([N+](=O)[O-])cc1	46.5% (active)
COc1ccc(-c2nnco2)cc1OC	14.3% (inactive)
Cc1ccc(NS(=O)(=O)c2ccc(N/N=C/c3ccccc3OCC(=O)O)c([N+](=O)[O-])c2)c(C)c1	29.4% (inactive)
CCc1cccc(C)c1NC(=O)COC(=O)CC1CCCC1	29.1% (inactive)
Cc1ccc(C(=O)N/C(=C/c2ccc(-c3cccc([N+](=O)[O-])c3)o2)C(=O)NCCCN(C)C)cc1	17.4% (inactive)
CN1C(=O)/C(=C/C=C2\SCCN2C)OC1=S	29.4% (inactive)
COc1ccc(C(=O)c2c3ccc([N+](=O)[O-])cc3[n+]([O-])n2CCCN)cc1	70.5% (active)
O=[N+]([O-])c1ccccc1NCc1ccccc1Cl	20.6% (inactive)
COC(=O)C1=C(C(=O)c2ccc(C)cc2)C(c2ccccc2)n2nnnc2N1 (stereo not drawn)	18.1% (inactive)
Cc1cccc(OCC(=O)NC(=S)Nc2ccccc2N2CCOCC2)c1	13% (inactive)
O=C(Nc1ccc(C(=O)O)c(O)c1)c1ccccc1	0.26% (inactive)
CN1CCN(S(=O)(=O)c2ccc(N3CCN(c4ccccc4O)CC3)c([N+](=O)[O-])c2)CC1	29.3% (inactive)
O=C(c1cccc(F)c1)N1CCN(c2ccc([N+](=O)[O-])c3cccnc23)CC1	16.9% (inactive)
Nn1cnnc1N/N=C/c1cc([N+](=O)[O-])c(Cl)cc1Cl	16.6% (inactive)

SMILES	inhibition
Nc1ccc2nc3c(=O)[nH]c(=S)[nH]c3nc2c1	26.8% (inactive)
O=C(Cc1ccccc1)NC(=S)Nc1ccc(N2CCCCC2)cc1	11.4% (inactive)
c1coc(-c2nc3nc4ccccc4n3nc2-c2ccco2)c1	20.6% (inactive)
COc1ccc(-c2[nH][nH]c(=O)c2NC(=O)c2ccc([N+](=O)[O-])cc2)cc1	34.5% (inactive)
CN1CCc2ccccc2C1Cc1ccccc1NC(=O)c1sc2ccccc2c1Cl (stereo not drawn)	0.2% (inactive)
COc1ccc(Br)cc1/C=N/Nc1ccc(S(=O)(=O)Nc2ccccc2C(=O)O)cc1[N+](=O)[O-]	21.5% (inactive)
Oc1ccc(N=Cc2sc3ccccc3c2Cl)cc1	11.3% (inactive)
COc1cccc(N(CC(=O)NCCSc2ccccn2)S(C)(=O)=O)c1	3.26% (inactive)
CCN=C1SC(CC(=O)Nc2ccc(C)cc2)C(=O)N1CC (stereo not drawn)	12.9% (inactive)
Cc1ccc(C(=O)c2ccc(N3CCN(C)CC3)c([N+](=O)[O-])c2)cc1	14.5% (inactive)
O=C1Nc2ccc([N+](=O)[O-])cc2C1=Nc1cccc(CO)c1	76.8% (active)
CCc1ccccc1NC1c2ccccc2C(=O)N1c1cccnc1 (stereo not drawn)	12.2% (inactive)
CCC(C)[C@H](NC(=O)N1c2ccccc2NC(=O)[C@@H]1C(C)C)C(=O)N[C@@H](Cc1ccccc1)C(=O)O (stereo partly drawn)	7.29% (inactive)
CCN1CCC2(CC1)N=C(c1ccc(F)cc1)C(=S)N2C(=O)c1ccc(C)cc1	54.5% (active)
NN=C(NN=Cc1ccccc1)c1ccccc1	43.8% (active)
Cc1ccccc1NCC(=O)N/N=C\c1ccc([N+](=O)[O-])s1	31.1% (inactive)
CCOC(=O)C(CC)Sc1ncnc2c1nnn2-c1ccc(F)cc1 (stereo not drawn)	14.5% (inactive)
COc1cc(C(=S)N2CCOCC2)cc(OC)c1OC(=O)c1cc([N+](=O)[O-])cc([N+](=O)[O-])c1	26.8% (inactive)
O=C(Nc1cc2c3c(c1)C1CCCC1CN3CC1CCCC21)c1ccc([N+](=O)[O-])cc1 (stereo not drawn)	24.6% (inactive)
O=C(NC(=S)N1CCCCC1c1cccnc1)c1ccccc1 (stereo not drawn)	8.53% (inactive)
CC1(C)C2CCC1(C)C(OC(=O)c1ccc(O)cc1)C2 (stereo not drawn)	18.1% (inactive)
Cn1c2ccc(F)cc2c2nnc(NN)nc21	-8.09% (inactive)
Cc1ccc(C(=O)N/N=C\c2cc(Br)c(Br)o2)cn1	6.43% (inactive)
CCOc1cc(NC(=O)c2ccccc2C(=O)O)c(OCC)cc1NC(=O)c1ccccc1F	-3.99% (inactive)
CCOc1ccc(C(c2c(C)[nH][nH]c2=O)c2c(C)[nH][nH]c2=O)cc1OCC	2.47% (inactive)
COC(=O)Cn1c2ccc(C)cc2c2nc(C)sc21	14.2% (inactive)

SMILES	inhibition
CCOC(=O)CNC(=O)N1c2ccccc2Sc2ccccc21	16.6% (inactive)
CC(C)[C@H](NC(=O)N1CC(=O)Nc2ccccc21)C(=O)N[C@@H](Cc1c[nH]c2ccccc12)C(=O)O	15% (inactive)
Cc1cc([N+](=O)[O-])c(NC2CCCCC2)c([N+](=O)[O-])c1	11% (inactive)
O=C(OCC(=O)N1CCN(c2ccccc2)CC1)c1ccc([N+](=O)[O-])s1	57% (active)
CCc1ccc(-c2nnn(Cc3nn[nH]n3)n2)cc1	10.7% (inactive)
CCOC(=O)c1ccc(N2C(=O)CC(N(C)Cc3ccccc3)C2=O)cc1 (stereo not drawn)	18.6% (inactive)
O=C(c1ccccc1)N1CCN(c2ccc([N+](=O)[O-])c(NCc3ccco3)c2)CC1	14.3% (inactive)
Cc1cc(C)c(/C=C2\C(=O)Nc3ccccc32)[nH]1	11.5% (inactive)
CN(c1ccc(C(=O)N2CCc3ccccc3C2)cc1)S(C)(=O)=O	42.8% (active)
CCOCCCn1c(NN)nc2ccccc2c1=O	0.12% (inactive)
Cc1nc(SCC(=O)c2ccccc2)c([N+](=O)[O-])[nH]1	10.2% (inactive)
O=C(NCCCN1CCN(c2ccc(F)cc2)CC1)Nc1ccc([N+](=O)[O-])cc1	31.9% (inactive)
CCOC(=O)C1CCCN(C(=O)c2ccc(C)c(F)c2)CC1 (stereo not drawn)	10.1% (inactive)
COc1ccc(S(=O)(=O)Nc2ccc3cn[nH]c3c2)cc1[N+](=O)[O-]	14.1% (inactive)
CCOC(=O)/C(=N\Nc1ccccc1[N+](=O)[O-])c1csc(Nc2ccccc2)n1	15% (inactive)
Cc1cc(C)nc(N/N=C/c2ccc([N+](=O)[O-])o2)n1	22.3% (inactive)
COC(=O)CCCC1=CC2=CC(=O)C(C)(OC(=O)c3cccs3)C(=O)C2=CN1CC(C)C (stereo not drawn)	52.7% (active)
O=P(O)(CP(=O)(c1ccccc1)c1ccccc1)c1ccccc1O	13.6% (inactive)
O=[N+]([O-])c1ccc(C=Nc2ccc(Cl)cc2Cl)s1	14.4% (inactive)
CCCCCCCCCCCCCCCC(=O)OC/C=C(C)/C=C/C=C(C)/C=C/C1=C(C)CCCC1(C)C	4.1% (inactive)
CCCCNCCS(=O)(=O)NCc1ccccc1	26.8% (inactive)
CCCC1CCC(=NNC(=S)NCCc2ccccc2)CC1 (stereo not drawn)	5.71% (inactive)
O=c1[nH]c2ccccc2s1	1.69% (inactive)
CC/C(=N/Nc1ccccc1)c1cnnc(SC)n1	16.1% (inactive)
O=C(COC(=O)c1ccc([N+](=O)[O-])o1)NC12CC3CC(CC(C3)C1)C2	81.4% (active)
O=C(COc1ccccc1)N1CCc2ccccc2C1	44.4% (active)

— PubChem BioAssay AID624319 (Sanford-Burnham Center for Chemical Genomics, 2012)
